The supplement of paper PMC6555819

Columns and labels:
Assay in all cases: PBM binding z-score (relative to random genomic background probes); higher = stronger binding; sequences stand for … in GC…GCGATTGACAGCGTAGAATGAAGG
[1] = tested on: RARb homodimer (NR concentration 270 nM)
Summary of the method: (§1)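 Scanned fluorescence from custom Agilent 4×180K protein-binding microarrays was regression-normalized. Binding z-scores use random background probes as reference. Ligand-free nuclear receptor dimers were incubated on the arrays for 1 h and detected with antibodies against each partner (one per run).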

[2] = tested on: RARg:RXRa (NR concentration 270 nM, RXRa partner concentration 90 nM)
Summary of the method: as §1

[3] = tested on: RARg homodimer (NR concentration 270 nM)
Summary of the method: as §1

[4] = tested on: RXRa DBDmut IVT, anti-RXR (DBD mutation: RXRa K156A/R161A, NR concentration 90 nM)
Summary of the method: as §1

[5] = tested on: RXRa homodimer (NR concentration 180 nM)
Summary of the method: as §1

[6] = tested on: THRa:RXRa (NR concentration 90 nM, RXRa partner concentration 90 nM)
Summary of the method: as §1

[7] = tested on: THRa homodimer (NR concentration 90 nM)
Summary of the method: as §1

[8] = tested on: VDR homodimer (NR concentration 270 nM)
Summary of the method: as §1

TTACCAAGGCGAGCTGAGGTCGTTGATCCAACTC
PBM binding z-score [1]: 0.643 | PBM binding z-score [2]: 0.197 | PBM binding z-score [3]: -0.299 | PBM binding z-score [4]: 0.038 | PBM binding z-score [5]: 0.626 | PBM binding z-score [6]: 3.13 | PBM binding z-score [7]: 1.16 | PBM binding z-score [8]: 1.49

CCTCGGAGGACAACAGGAGGTAAGAGCTGCCAGA
PBM binding z-score [1]: 0.361 | PBM binding z-score [2]: 0.652 | PBM binding z-score [3]: 1.09 | PBM binding z-score [4]: -0.216 | PBM binding z-score [5]: -0.00959 | PBM binding z-score [6]: 0.811 | PBM binding z-score [7]: -0.12 | PBM binding z-score [8]: -0.145

ACAAACAGGTGAGTGAAGGTAACTCAGCTGGACG
PBM binding z-score [1]: 0.000775 | PBM binding z-score [2]: 0.131 | PBM binding z-score [3]: 0.536 | PBM binding z-score [4]: -0.35 | PBM binding z-score [5]: 0.457 | PBM binding z-score [6]: 1.5 | PBM binding z-score [7]: -0.581 | PBM binding z-score [8]: -0.41

TCTTGTAGATCAACAGGTGGTTAAGAAAGATCGA
PBM binding z-score [1]: -0.322 | PBM binding z-score [2]: -0.241 | PBM binding z-score [3]: -0.25 | PBM binding z-score [4]: 0.571 | PBM binding z-score [5]: -0.126 | PBM binding z-score [6]: -0.453 | PBM binding z-score [7]: -0.243 | PBM binding z-score [8]: -0.227

CCGACTGGGGCAAGGTTACCCTAACGCACAGCCA
PBM binding z-score [1]: 1.51 | PBM binding z-score [2]: 0.945 | PBM binding z-score [3]: 1.06 | PBM binding z-score [4]: -0.485 | PBM binding z-score [5]: 1.08 | PBM binding z-score [6]: 1.47 | PBM binding z-score [7]: 0.84 | PBM binding z-score [8]: -0.188

GCTTACGGATCAAAGGTTATAGCATGAATAGAAT
PBM binding z-score [1]: 0.947 | PBM binding z-score [2]: 1.91 | PBM binding z-score [3]: 0.963 | PBM binding z-score [4]: 0.513 | PBM binding z-score [5]: 3.71 | PBM binding z-score [6]: 1.64 | PBM binding z-score [7]: -0.516 | PBM binding z-score [8]: -0.0828

TAGCCTAGGTCATGCGGGGCAGTATAGTGTCGGC
PBM binding z-score [1]: 3.26 | PBM binding z-score [2]: 4.01 | PBM binding z-score [3]: 4.41 | PBM binding z-score [4]: 0.368 | PBM binding z-score [5]: 3.22 | PBM binding z-score [6]: 3.56 | PBM binding z-score [7]: 1.08 | PBM binding z-score [8]: 1.5
